# The full list was thinned out, with hits kept by preference.
# L3MBTL1 inh-1 = blocks human L3MBTL1; Q9Y468; AlphaScreen L3MBTL1–H3K9me1 peptide binding; Potency, µM (titrated, usually from 57.1 µM), without a hit: at the top dose activity, negative = inhibition, most hits filed as inhibitors; 230,000 tested, 0.66% active; AID 485360; also: % is scaled to controls: 0 for no effect and ±100 for the full control effect; nearly all actives have a fitted effect of over 60% in size
#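 Read-out is AlphaScreen signal from streptavidin donor and nickel chelate acceptor beads (10 ug/mL final each) bridging L3MBTL1 (50 nM) and biotinylated K9-monomethylated H3(1-15) peptide (75 nM), after 30 min compound exposure at room temperature.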
# BLM helicase inh = inhibitors of human Bloom syndrome helicase BLM; P54132; recombinant BLM DNA unwinding, fluorescence dequenching; Potency, µM (highest dose often 56.1 µM), inactives show at the highest dose activity change, negative = inhibition, hits mostly inhibitors; 350,000 tested, 0.2% active;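 also: plate controls were vehicle for no effect and no enzyme for full effect; nearly all actives have a fitted effect of over 35% in size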
# KDM4E inh = blocks human JMJD2E demethylase activity. Potency, µM (doses to about 57.1 µM), without a hit: at the top dose activity change, negative = inhibition, hits mostly inhibitors. AID 2147. JMJD2E catalytic domain, FDH-coupled NADH fluorescence (FDH is formaldehyde dehydrogenase). 230,000 tested, 1.6% active. B2RXH2; active = well fitted inhibition curve with a large enough effect, not every such curve was filed as active; inconclusive = small, poorly fitted or top-dose-only effect, or another doubt; inactive = no such curve, though single readings can be large or run the other way;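 also: 0% = wells with enzyme and -100% = buffer wells without enzyme; nearly all actives have a fitted effect of over 50% in size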
# APE1 inh = inhibitors of human APE1 endonuclease; 350,000 tested, 0.35% active; AID 2517; recombinant APE1, TAMRA/BHQ-2 abasic DNA cleavage fluorescence; P27695; Potency, µM (doses to about 65.8 µM), without a hit: top-dose activity change, negative = inhibition, hits mostly inhibitors;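 also: plate controls were vehicle for no effect and reference inhibitor for full effect; nearly all actives have a fitted effect of over 55% in size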
# Target sequence (P27695 whole entry, looked up): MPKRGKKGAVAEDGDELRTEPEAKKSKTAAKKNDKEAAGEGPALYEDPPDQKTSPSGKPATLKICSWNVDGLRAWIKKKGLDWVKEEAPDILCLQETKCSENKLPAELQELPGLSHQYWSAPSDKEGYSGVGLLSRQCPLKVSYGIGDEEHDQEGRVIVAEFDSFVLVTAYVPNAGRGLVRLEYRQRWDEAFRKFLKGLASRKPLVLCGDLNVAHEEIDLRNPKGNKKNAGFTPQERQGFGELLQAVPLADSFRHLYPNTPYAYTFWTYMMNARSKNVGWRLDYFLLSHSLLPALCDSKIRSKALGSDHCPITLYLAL
#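 Compound pre-exposure to 0.75 nM APE1, 15 min at ambient temperature. Reaction initiated with 50 nM TAMRA/BHQ-2 THF substrate, read immediately in kinetic mode, 525 nm excitation, 598 nm emission.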
# RECQ1 inh = inhibitors of human RECQ1 DNA helicase. RECQ1 DNA unwinding, red fluorescence kinetic read. 240,000 tested, 0.54% active. P46063. Potency, µM (doses to about 57.3 µM), inactives show top-dose activity, negative = inhibition, most hits filed as inhibitors. AID 2549;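 also: plate controls were vehicle for no effect and no enzyme for full effect; nearly all actives have a fitted effect of over 30% in size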
#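 RECQ1T1 50 nM; forked duplex (20 bp + 30-nt ss tails) 200 nM, ATP 2 mM final; pH 8.0, 2 mM MgCl2, 2.5 ug/ml poly(dI-dC); 15 min compound preincubation; discontinuous kinetic read over 2 h at RT.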
# RGS12 GoLoco inh = RGS12 GoLoco-Gai1 interaction inhibition. Gai1:RGS12 GoLoco peptide FP, rhodamine, 10 min. P63096. 230,000 tested, 0.44% active. Potency, µM (top dose mostly 61.6 µM), inactives show at the top dose activity, negative = inhibition, most hits filed as inhibitors. AID 880; active = well fitted inhibition curve with a large enough effect, not every such curve was filed as active; inactive = no such curve, though single readings can be large or run the other way; also: % is scaled to controls: 0 for no effect and ±100 for the full control effect; nearly all actives have a fitted effect of over 30% in size
# Target sequence (P63096 whole entry, looked up): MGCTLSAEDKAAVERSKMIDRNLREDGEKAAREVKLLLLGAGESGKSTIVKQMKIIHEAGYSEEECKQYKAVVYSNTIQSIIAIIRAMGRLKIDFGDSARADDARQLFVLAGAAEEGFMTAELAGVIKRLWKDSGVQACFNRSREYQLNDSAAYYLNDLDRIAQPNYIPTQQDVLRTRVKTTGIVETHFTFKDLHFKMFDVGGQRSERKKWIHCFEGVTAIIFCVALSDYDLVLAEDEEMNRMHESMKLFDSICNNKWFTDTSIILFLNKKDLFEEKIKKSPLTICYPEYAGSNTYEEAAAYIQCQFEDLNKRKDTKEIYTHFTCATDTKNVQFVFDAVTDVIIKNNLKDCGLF
# L3MBTL1 inh-2 = validation of human L3MBTL1 methyl-lysine binding inhibitors | shares compounds with L3MBTL1 inh-1 | L3MBTL1 methyl-lysine binding inhibition, biochemical qHTS | Potency, µM, actives largely listed as inhibitors | 500 tested, 91% active; also: nearly all actives have a fitted effect of over 70% in size
# AlphaScreen ctr2 = interferes with AlphaScreen signal in L3MBTL1 counterscreen; shares compounds with L3MBTL1 inh-1; AlphaScreen counterscreen, signal inhibition; Potency, µM (top dose mostly 57.1 µM), without a hit: top-dose activity change, negative = inhibition, actives largely listed as inhibitors; 500 tested, under 10 active; AID 602224; also: 0% is about no effect
# Active calls of the source: *; i = inactive; ? = inconclusive; · = not tested or not shown; [ ] = remark or other dose. Unless noted, calls follow the shape of the dose curve; as a rule, active = well fitted curve in the direction sought with a large enough effect; inconclusive = small, poorly fitted or top-dose-only effect, or another doubt; inactive = no such curve, though single readings can be large; an effect the other way counts as inactive or inconclusive. Potency is read from the fitted curve at half-maximal effect.
SMILES,L3MBTL1 inh-1,BLM helicase inh,KDM4E inh,APE1 inh,RECQ1 inh,RGS12 GoLoco inh,L3MBTL1 inh-2,AlphaScreen ctr2
CN(C)S(=O)(=O)c1ccc(C(=O)OCc2nnc(-c3ccccc3)o2)cc1,2%,-1%,2%,24%,-3%,-1%,·,·
O=C1CC(c2ccco2)CC(O)=C1C=Nc1cc(Cl)ccc1Cl (stereo not drawn),35µM*,-18%,0%,?,7%,19%,24*,-1%
CC(=O)c1ccc(S(=O)(=O)Nc2c(C)nn(C)c2C)cc1,28µM*,·,·,?,·,·,?,2%
NS(=O)(=O)c1ccc(Sc2nc3ccccc3s2)c([N+](=O)[O-])c1,·,-11%,2%,-1%,i,18%,·,·
O=C(O)c1ccc(S(=O)(=O)Nc2ccc(O)c(Sc3nc4ccccc4s3)c2)cc1,22µM*,-1%,4%,27%,i,-25%,7.5*,-5%
O=C(Nc1nc(-c2ccco2)c(-c2ccco2)s1)c1ccc(F)cc1F,8.9µM*,·,·,-12%,·,·,5.3*,-10%
COCCCNC(=O)c1ccccc1Oc1ccccc1,0%,0%,6%,0%,-7%,9%,·,·
Cc1ccc(S(=O)(=O)Cc2ccc(C(=O)N3CCN(Cc4ccccc4)CC3)o2)cc1,32µM*,-26%,-9%,1%,i,2%,15*,3%
CCN1/C(=C2\OC(=S)N(C)C2=O)C=Cc2ccccc21,·,-6%,-1%,?,?,31%,·,·
CCOc1ccc(-c2nnc(SCC(=O)N(CC)c3cccc(C)c3)o2)cc1,·,-4%,·,·,·,·,·,·
COc1ccc(Cl)cc1NC(=O)COC(=O)c1cc(NS(=O)(=O)c2cccs2)ccc1O,40µM*,-11%,4%,15%,0%,-2%,?,6%
COC(=O)c1sc2ccccc2c1NC(=O)c1ccc(S(=O)(=O)N2CCCCC2)cc1,-3%,-6%,?,-2%,-7%,-1%,·,·
CCOC(=O)c1noc2nc(C)n(CC(=O)Nc3ccc(Br)cc3C)c(=O)c12,·,-1%,·,·,·,·,·,·
Cn1c(N)c(C(=O)COC(=O)c2cc(-c3ccco3)nc3ccccc23)c(=O)n(Cc2ccccc2)c1=O,32µM*,-28%,?,?,?,24%,3.8*,11%
O=C(O)CN1C(=O)/C(=C/c2ccc(SCc3ccccc3)o2)SC1=S,2.2µM*,126%,?,28µM*,25µM*,115%,4.7*,?
Cc1ccc(N(CC(C)C)S(=O)(=O)c2nnc(NC(=O)c3cccs3)s2)cc1,·,-3%,·,·,·,·,·,·
Cc1ccc(C(=O)/C=C/c2ccc3c(c2)OCCO3)c(O)c1,-8%,-14%,-3%,-3%,-3%,5%,·,·
COC(=O)Cc1cc(=O)n(-c2nc3ccccc3[nH]2)[nH]1,13µM*,-13%,?,0%,-2%,9%,6.7*,?
COc1cccc([C@@H]2Oc3ccc(OC)cc3/C(=N/O[C@@H](C)CN3CCCc4nc(C)c(C)cc43)[C@@H]2O)c1,·,-5%[12.4 µM],·,-3%[12.4 µM],0%[11.5 µM],·,·,·
O=C(O)c1cc(-c2ccco2)nc2cc3ccccc3cc12,10µM*,23%,?,?,28µM*,-10%,0.84*,-19%
COCCCNC(=O)/C(C#N)=C/c1ccc(OCC(=O)O)c(OC)c1,3.5µM*,0%,?,0%,4%,-1%,2.1*,?
N#Cc1c(-c2ccc(OCCOCCOCCN)cc2)no[n+]1[O-],·,·,·,-4%,·,·,·,·
CC(C)n1nnc2cc(C(=O)O)ccc21,·,-7%,·,1%,4%,-6%,·,·
COCCCN(C(=O)c1cc(-c2ccco2)nc2ccccc12)c1c(N)n(Cc2ccccc2)c(=O)[nH]c1=O,32µM*,·,·,-36%,·,·,19*,6%
CC(C)S(=O)(=O)C1=NSC2=NC(=O)/C(=C\c3ccc(-c4cccc(C(=O)O)c4)o3)C(=N)N21,13µM*,-4%,0%,-4%,8%,106%,3.8*,-19%
SMILES,L3MBTL1 inh-1,BLM helicase inh,KDM4E inh,APE1 inh,RECQ1 inh,RGS12 GoLoco inh,L3MBTL1 inh-2,AlphaScreen ctr2
Fc1ccc(CN(C2=NCCN2)c2c(Cl)cccc2Cl)cc1,·,·,0%,-4%,-3%,-4%,·,·
O=C(CSc1nc(=O)n2cc(Cl)ccc2n1)Nc1cccc2ccccc12,25µM*,·,·,32%,·,·,?,9%
CC(=O)c1ccccc1Oc1cc(NN2CCCCC2)c([N+](=O)[O-])cc1[N+](=O)[O-],20µM*,-4%,·,-24%,·,·,27*,?
CCCn1c(N)c(N(CCOC)C(=O)c2cc(-c3ccco3)nc3ccccc23)c(=O)[nH]c1=O,·,-15%,·,-4%,·,·,·,·
CC(Cc1c[nH]c2ccccc12)C(=O)O (stereo not drawn),2µM*,-7%,?,?,35µM*,-8%,3*,2%
CC(CNc1ccccc1O)C(=O)O (stereo not drawn),28µM*,1%,?,?,-13%,-4%,11*,0%
O=c1c2ccccc2nc(/C=C/c2ccccc2)n1CCc1ccccc1,21%,-8%,-21%,1%,-6%,4%,·,·
CCOc1ccc(OCCCC(=O)N2CCN(S(=O)(=O)c3ccc(Cl)cc3)CC2)cc1,32µM*,·,·,2%,·,·,27*,0%
CCOC(=O)c1c(-c2ccco2)csc1NC(=O)COC(=O)c1cnc(C)cn1,32µM*,·,·,-45%,·,·,24*,0%

# Assay outcomes from PubChem BioAssay.
